RXFP1 antagonist = RXFP1 (human) relaxin receptor antagonism | Q9HBX9 | HEK293-RXFP1, relaxin-stimulated cAMP HTRF, 30 min; stronger effect = lower value | activity change, negative = inhibition, % at 57.5 µM | hit rate 0.59% among 350,000 | AID 1259400;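 active means activity change of -60% or lower, but not beyond a set lower limit; inconclusive means change between -60% and -40%, or beyond the set limit; inactive means change above -40%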; further: on the % scale 0 is the no-effect control and ±100 the full control effect
Target sequence (Q9HBX9 whole entry, looked up): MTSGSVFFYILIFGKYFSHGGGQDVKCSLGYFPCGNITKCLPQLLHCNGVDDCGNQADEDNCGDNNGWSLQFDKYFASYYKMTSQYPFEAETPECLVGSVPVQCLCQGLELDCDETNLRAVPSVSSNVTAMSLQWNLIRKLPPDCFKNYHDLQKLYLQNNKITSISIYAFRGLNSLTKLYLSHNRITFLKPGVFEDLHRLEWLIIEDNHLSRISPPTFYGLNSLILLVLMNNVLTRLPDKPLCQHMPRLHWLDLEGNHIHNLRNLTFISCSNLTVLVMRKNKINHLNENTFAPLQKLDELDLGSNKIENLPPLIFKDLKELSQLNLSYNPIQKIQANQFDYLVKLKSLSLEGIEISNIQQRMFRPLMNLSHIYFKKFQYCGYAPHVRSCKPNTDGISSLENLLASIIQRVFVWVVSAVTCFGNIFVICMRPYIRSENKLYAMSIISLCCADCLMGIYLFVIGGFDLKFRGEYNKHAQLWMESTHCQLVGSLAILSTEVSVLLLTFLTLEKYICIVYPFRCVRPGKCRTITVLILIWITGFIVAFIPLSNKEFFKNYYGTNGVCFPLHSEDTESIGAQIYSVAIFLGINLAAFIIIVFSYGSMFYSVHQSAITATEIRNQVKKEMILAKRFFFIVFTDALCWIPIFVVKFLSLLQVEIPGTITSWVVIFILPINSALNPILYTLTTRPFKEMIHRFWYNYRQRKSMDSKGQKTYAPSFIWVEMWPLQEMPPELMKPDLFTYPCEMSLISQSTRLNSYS
ClpP mod = qHTS Assay for Activators of ClpP; ATP-dependent Clp protease proteolytic subunit (Bacillus subtilis (strain 168)), P80244; purified B. subtilis ClpP, FRET peptide cleavage, 20 min; Potency, µM (series often up to 57.5 µM), inactives show top-dose activity change, negative = active; hit rate 1.9% among 340,000; AID 651965, 2013; active means well fitted falling curve with a large enough effect; inconclusive means small, poorly fitted or top-dose-only effect; inactive means no such curve, though single readings can be large or run the other way; further: potency means the concentration at half of the fitted maximal effect; the source files actives as falling curves though it sought activators and does not explain the sign; nearly all actives have a fitted effect of over 65% in size
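ClpP 10 microg/mL final, pH 8 Tris/KCl buffer with BSA, glycerol, Tween-20; compound pinned in; FRET-FV substrate; RT 20 min; Ex320/Em430; ΔFRET vs ADEP 5.8 microM, DMSO, no enzyme.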
Akt phos inh = blocks phosphorylation of Akt; Neuro2A IGF-stimulated pAkt S473 HTRF, 20 min; stronger effect = lower value; activity change, % for hits at 50 µM; hit rate 0.32% among 360,000; in the data active means activity change below about -80%; inconclusive means mostly about -51% to -80%; further: on the % scale 0 is the no-effect control and ±100 the full control effect
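Single-point screen (50 µM final compound) in Neuro2A cells stimulated 20 min with 6 nM IGF at 37 deg C. After lysis, Ser473-phosphorylated Akt read by HTRF (ex 330 nm, em 615/665 nm) as the 665/615 ratio.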
gsp antagonist = gsp mutant antagonism; gsp-mutant cells, cAMP HTRF, 30 min; Potency, µM (doses to about 76.9 µM), for the others: top-dose activity change, negative = inhibition, usual class: inhibitors; hit rate 0.4% among 340,000; AID 624288; calls by dose curve; cell line not stated here;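 further: intracellular cAMP measured with PDE inhibitor Ro 20-1724 present during compound exposure; potency means the concentration at half of the fitted maximal effect; on the % scale 0 is the no-effect control and ±100 the full control effect; nearly all actives have a fitted effect of over 65% in size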
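Measurement of cellular cAMP by homogeneous time-resolved fluorescence following a 30 min compound exposure at 37C. The PDE inhibitor […] was present throughout; the assay buffer was DPBS with 0.05% BSA and 0.005% Tween 20.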
gsp ag = agonists of gsp mutant (McCune-Albright syndrome) | gsp mutant cells, cAMP HTRF, 30 min | Potency, µM (titrated, usually from 76.9 µM), without a hit: at the highest dose activation (cAMP increase), usual class: activators | AID 624287 | hit rate 0.13% among 340,000; active means well fitted activation curve with a large enough effect; inconclusive means small, poorly fitted or top-dose-only effect, or another doubt; inactive means no such curve, though single readings can be large or run the other way; cell line not stated here;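 further: phosphodiesterase inhibitor Ro 20-1724 added with compounds to block cAMP breakdown; potency means the concentration at half of the fitted maximal effect; nearly all actives have a fitted effect of over 60% in size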
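Cells stably selected in G418 were plated at 2000/well, grown 16-24 hr, then given compounds in DMSO with the PDE inhibitor […] (300 uM solution added) for 30 min at 37C; cAMP was read by HTRF.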
RXFP1 agonist = agonists of human relaxin receptor RXFP1; AID 2676; Potency, µM (doses to about 57.5 µM), inactives show top-dose activation, actives largely listed as activators; hit rate 0.3% among 370,000; HEK293T-RXFP1 cAMP TR-FRET, 30 min; response scale: percent of porcine relaxin response, buffer zero; active means well fitted activation curve with a large enough effect; inconclusive means small, poorly fitted or top-dose-only effect; further: potency means the concentration at half of the fitted maximal effect; on the % scale 0 is the no-effect control and ±100 the full control effect; nearly all actives have a fitted effect of over 60% in size
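HEK293 cells stably expressing RXFP1, treated 30 min at 37C with compounds plus PDE4 inhibitor Ro 20174; cAMP measured by HTRF TR-FRET. Normalized to buffer and 29 nM porcine relaxin; EC50 by Hill fit.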
* = called active by the depositor; i = inactive; u = inconclusive; x = no result given; [ ] = dose if it differs, or a comment. Only some compounds are listed: those with a hit (about 2.7% of all), similar ones and a draw of the others.

SMILES | RXFP1 antagonist | ClpP mod | Akt phos inh | gsp antagonist | gsp ag | RXFP1 agonist
CCOC(=O)C1(Cc2ccccc2C(F)(F)F)CCN(C2CCN(C(C)=O)CC2)CC1 | -63* | x | i | -1% | 6%[15.4 µM] | 1%
CCCOC(=O)c1ccc(NC(=O)C2CCCO2)cc1 (configuration not stated) | 12 | 0% | -119%* | 16% | u | 2%
COc1ccc(OC)c(/C=N\NC(=O)c2ccc(-c3ccccc3)cc2)c1 | -8 | 28µM* | i | -14% | 16%[15.4 µM] | 1%
Cc1nc(N)sc1-c1csc(Nc2ccccn2)n1 | -5 | -3% | -110%* | -2% | 11% | 1%
CCC(C(=O)O)c1ccc(N2Cc3ccccc3C2=O)cc1 (configuration not stated) | -13 | x | x | x | x | x
Cc1nc2c(C#N)c(-c3ccc(Cl)cc3)ccn2n1 | -3 | -22% | i | -4% | 16% | 3%
COc1ccccc1S(=O)(=O)Cc1ccc(C(=O)N2CCN(c3cccc(Cl)c3)CC2)o1 | u | 1% | i | u | u | 0%
CCc1ccc2oc(-c3ccc(C)c(NC(=O)COc4ccccc4Cl)c3)nc2c1 | x | -15% | x | x | x | x
Cc1cccc(NC(=O)Nc2nnc([C@H]3C[C@H](O)[C@@H](CO)O3)s2)c1 | x | -2% | i | x | x | x
CCc1nnc(NC(=O)CS(=O)(=O)Cc2ccccc2)s1 | -13 | x | i | -1% | 12% | 0%
CCOC(=O)CNC(=O)Cc1ccc(OC)cc1 | 8 | x | i | 10% | 3%[15.4 µM] | 0%
CC(C)[C@@H](C(=O)N[C@@H](C(=O)O)c1ccccc1)N1C(=O)N2CCc3c([nH]c4ccccc34)[C@@]2(C)C1=O | x | -2% | i | 4% | x | 0%
C(=Nc1ccc(Nc2ccccc2)cc1)c1ccc2ccccc2c1 | -23 | 14µM* | i | -15% | 12% | -2%
O=C1C(Cl)=C(N2CCCCCC2)C(=O)N1c1ccc(Cl)cc1 | -1 | 0% | i | -22% | 3% | -1%
COC(=O)c1sc(-c2ccccc2)cc1NC(=O)Nc1ccc(F)cc1 | -23 | 32µM* | x | x | x | 5%
N#Cc1nc(-c2ccc(F)cc2)oc1NCc1ccco1 | 8 | 4% | i | -3% | 19% | 0%
Cc1cc(NC(=O)CSc2nc3ccsc3c(=O)n2CCCC(=O)NCCc2ccccc2)no1 | -79* | x | i | 10% | -9%[15.4 µM] | 3%
N#Cc1cc(C(=O)c2cc(Br)ccc2O)cn(Cc2ccccc2)c1=O | -2 | x | i | u | -26% | 0%
O=C1[C@@H]2[C@H]3CC[C@H](C3)[C@@H]2C(=O)N1CCCCN1CCN(c2ncccn2)CC1 | -12 | x | x | x | x | x
COc1ccccc1C(=O)NCCC(=O)Nc1nc2ccccc2[nH]1 | -86* | x | i | -1% | 9%[15.4 µM] | 1%
CCOC(=O)N1CCN(C(=O)COC(=O)c2ccccc2NCCO)CC1 | 8 | 7.9µM* | i | 5% | 11% | 1%
Cc1c(CCO)c(=O)n2c([nH]c3ccccc32)c1C#N | 0 | 4% | i | -13% | -1% | 10%
CCOC(=O)c1ccc(NC(=O)CCS(=O)(=O)c2ccc(Br)s2)cc1 | -11 | 32µM* | i | -15% | -26% | 1%
Cc1ccc(S(=O)(=O)N(CC(=O)NCCc2ccc(Cl)cc2)c2ccccc2C)cc1 | x | -2% | x | x | x | 2%
Cc1cccc(N2CCN(C(=O)c3cccn3-c3nnc(N4CCCCC4)s3)CC2)c1C | -68* | -4% | x | x | x | 14%
SMILES | RXFP1 antagonist | ClpP mod | Akt phos inh | gsp antagonist | gsp ag | RXFP1 agonist
O=C(OCC(=O)N1CCC(Cc2ccccc2)CC1)c1ccccc1NCCO | -1 | x | i | -2% | -7%[15.4 µM] | 3%
COc1cccc(-n2c(-c3ccc(C)cc3)cc3c2CC(C)(C)CC3=O)c1 | -3 | u | x | x | x | -3%
CSc1nc2nc(C(F)(F)F)cc(-c3ccccc3)n2n1 | 4 | 32µM* | i | -16% | 1% | 0%
CCOc1ccccc1NC(=O)c1cc(=O)c2ccc(C)cc2o1 | -8 | -2% | x | x | x | 25%
CCN1CCN(C(=O)c2ccc(Cn3c(=O)[nH]c4cc(OC)c(OC)cc4c3=O)cc2)CC1 | -4 | 16µM* | i | 5% | u | 2%
CN1C(=O)/C(=C/c2ccccc2F)Sc2ccc(C(=O)NCC3CCCO3)cc21 (configuration not stated) | -9 | -8% | i | 32µM* | u | 0%
N#Cc1nc(-c2cccc3ccccc23)oc1N1CCCCC1 | x | u | i | 9% | -13% | 3%
COc1ccc([C@H]2[C@H](C(=O)C(C)(C)C)N3N=Cc4ccccc4C3[C@]23N=C(c2ccccc2)OC3=O)cc1OC (some centres not stated) | -5 | -2% | -106%* | -1% | -14% | 2%
COc1ccc(N2CCN(c3c4c(nc5nncn35)CCC4)CC2)cc1 | -1 | -1% | x | x | x | 19%
Cc1c(C(=O)NCc2cccc(Cl)c2)sc2nc[nH]c(=O)c12 | -14 | 22µM* | x | x | x | 5%
CCOc1ccc(-c2nc(SCC(=O)NCCOC)c(-c3ccc(OC)c(OC)c3)[nH]2)cc1 | -32 | -29% | x | x | x | -6%
Cc1cccc(NC2=CC(=O)OC(C)C2)c1 (configuration not stated) | 9 | 28µM* | i | 5% | -5% | -1%
O=C(Nc1ccccc1-c1nnc(SCc2ccccc2)o1)c1ccccc1 | 19 | 28µM* | i | -4% | 25% | 3%
O=C(C[n+]1ccccc1Cl)c1cccc([N+](=O)[O-])c1 | x | -3% | x | x | x | x
Cc1cc(=O)n(CC(=O)NC(C)c2ccccc2)c2c1c(C)nn2-c1cccc(F)c1 (configuration not stated) | 8 | -4% | x | x | x | 0%
Cc1cn2nc(N)c3ccccc3c2n1 | -7 | 28µM* | i | 14% | 0% | 8%
COc1ccc(-n2c3c(cc(C(=O)NCC(=O)c4ccccc4)c2=O)C(=O)CC(C)(C)C3)cc1 | 15 | -21% | i | 6% | 13%[15.4 µM] | -1%
C=CCn1c(C)nnc1SCC(=O)c1[nH]c(C)c(C(C)=O)c1C | -11 | 0% | i | -18% | 4%[15.4 µM] | 0%
Cc1cc2oc(=O)c3c(c2cc1OCc1nn[nH]n1)CCCC3 | 11 | 25µM* | i | -10% | 24% | 6%
COc1cc2cc(CN(Cc3cccs3)C(=S)Nc3ccc(C)cc3)c(=O)[nH]c2cc1OC | 11 | u | i | -5% | -40% | 0%
Cc1nc(Cl)sc1C(=O)Nc1ccc(Cl)cc1 | -10 | 28µM* | i | 4% | -4%[15.4 µM] | 1%
